# PRMT1 FP inh = PRMT1 methyltransferase inhibitors, primary screen, biochemical, fluorescence polarization. 370,000 compounds, 1.3% hits. AID 652257, 2013. Protein arginine N-methyltransferase 1 (Homo sapiens), Q99873. recombinant PRMT1, activity-based probe fluorescence polarization. inhibition, % at 2.79 µM;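 active = inhibition above about 21% made by adding two undisclosed values, limit read from the data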
# PME-1 inh = PME-1 inhibitors via competitive probe labeling, primary screen, biochemical, fluorescence polarization, FP-Rh probe, HTS. Protein phosphatase methylesterase 1 (Homo sapiens), Q9Y570. recombinant PME-1. inhibition, % at 5.9 µM. 320,000 compounds, 0.53% hits;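 active = inhibition above the campaign mean of all compounds plus 3 SD, cut at about 26% in these data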;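 also: competitive labeling of PME-1 active site by serine hydrolase directed probe; 0% = PME-1 with DMSO and 100% = wells lacking PME-1 enzyme; inhibitors block probe labeling so polarization falls and inhibition rises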
# Target sequence (Q9Y570 whole entry, looked up): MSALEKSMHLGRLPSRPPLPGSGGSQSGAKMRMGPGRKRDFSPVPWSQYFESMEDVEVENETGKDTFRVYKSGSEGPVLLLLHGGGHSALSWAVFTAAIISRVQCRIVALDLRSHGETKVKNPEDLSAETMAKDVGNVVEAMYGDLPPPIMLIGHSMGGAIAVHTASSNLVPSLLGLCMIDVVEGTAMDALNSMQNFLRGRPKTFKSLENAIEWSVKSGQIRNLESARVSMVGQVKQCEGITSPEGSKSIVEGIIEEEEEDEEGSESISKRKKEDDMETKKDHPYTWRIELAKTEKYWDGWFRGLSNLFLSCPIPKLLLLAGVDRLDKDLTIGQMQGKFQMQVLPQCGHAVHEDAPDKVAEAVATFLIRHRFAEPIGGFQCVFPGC
# SIAE primary = human SIAE inhibitors, primary screen, biochemical, fluorescence polarization, FP-Rh probe, 1536-well HTS | inhibition, % at 9.66 µM | SIAE FP-Rh probe binding | AID 1053197, 2014 | Sialate O-acetylesterase (Homo sapiens), Q9HAT2 | 370,000 compounds, 0.69% hits;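 active = inhibition above a cutoff: mean of compounds within the control limits plus 3 SD of those, cut at about 17% in these data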;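 also: 0% = plate median of compound wells and 100% = probe without SIAE protein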
# TCR CD3 inh = inhibitors of human TCR-CD3 interaction, primary screen, biochemical, fluorescence, TAMRA-labeled TCR probe. 360,000 compounds, 0.37% hits. inhibition, % at 9.4 µM; in the data active = inhibition above about 19%;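 also: recombinant mutant TCR 2C K166C tagged with TAMRA read by polarization; 0% = receptor in buffer alone and 100% = receptor with positive control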
# Fam108B counter = mouse Fam108B serine hydrolase inhibitors, primary screen, counter-screen for RBBP9 inhibitor project, biochemical, fluorescence polarization. recombinant Fam108B, FP-Rh probe fluorescence polarization. inhibition, % at 9.51 µM. 300,000 compounds, 0.33% hits;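 active = inhibition above the screen mean inhibition plus 3 SD, computed separately per campaign, cut at about 18% in these data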;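 also: inhibitors lower polarization as less probe binds the enzyme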
# PAD4 FP inh = human PAD4 inhibitors, primary screen, biochemical, fluorescence polarization, 1536-well format. Protein-arginine deiminase type-4 (Homo sapiens), Q9UM07. recombinant PAD4, RCA probe fluorescence polarization. inhibition, % at 6.36 µM. 330,000 compounds, 0.41% hits;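 active = percent inhibition above a cutoff equal to the mean of all tested compounds plus 3 SD, cut at about 15% in these data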;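 also: 0% = PAD4 with RCA probe and DMSO and 100% = probe without PAD4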
# PRMT1 inh conf = PRMT1 methyltransferase inhibitors, confirmation, biochemical, fluorescence polarization, triplicate | inhibition, % at 2.79 µM | 3,300 compounds, 42% hits | recombinant His-PRMT1, activity-based probe fluorescence polarization | shares compounds with PRMT1 FP inh;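 active = mean inhibition across replicates above the hit cutoff derived for the earlier primary screen, cut at about 22% in these data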
# The depositor's hits bear a star; . = no result shown. Hits are enriched below; roughly 2.6% of the tested compounds scored in any of these assays.
SMILES,PRMT1 FP inh,PME-1 inh,SIAE primary,TCR CD3 inh,Fam108B counter,PAD4 FP inh,PRMT1 inh conf
O=C1C=CC(=O)N1CCCCCCCCCCN1C(=O)C=CC1=O,81.5*,.,0.5,2.3,.,.,97.7*
NC(=O)SCC(=O)Nc1ccc(Cl)cc1,65.2*,2.3,4.2,12.0,0.8,6.7,87.6*
CC(C)CN1C(=O)C[C@]2(C(=O)N(C)c3ccc(NC(=O)C(C)(C)C)cc32)C1c1ccccc1 (some centres undefined),-0.4,.,4.2,.,.,.,.
C=C1C(=O)C23C(O)C1CCC2C12CCCC(C)(COC(C)=O)C1C(O)C3(O)OC2 (centres undefined),30.9*,.,5.5,-2.1,.,.,32.5*
CC(=O)Nc1ccc(SCC(=O)Nc2ccc(Cl)cn2)cc1,28.5*,-2.1,4.8,4.7,-1.4,5.5,37.1*
Oc1ccc(Br)cc1-c1cc(-c2ccc(Cl)cc2)n[nH]1,-1.3,-157.9,-62.7,3.3,-56.3,-9.0,.
Cc1ccc(C(=O)/C=C/c2ccc(-c3ccc(C)cc3)o2)cc1,49.6*,-4.8,-1.6,1.6,-2.3,-7.1,6.2
Cc1ccc(S(=O)(=O)n2nc(-c3ccco3)nc2SCc2ccccc2)cc1,25.4*,4.0,3.5,-2.1,-1.4,0.6,12.3
CCC(=S)/C=C1\Sc2ccccc2N1CCCS(=O)(=O)O,34.1*,3.4,4.8,2.2,-0.9,3.0,4.5
COc1ccc(Br)cc1C1CC(=O)N2CN(Cc3ccccc3)CSC2=C1C#N (centres undefined),25.0*,-1.9,-1.6,5.8,5.0,-1.0,20.1
O=C(Nn1c(O)c(C=C2N=c3ccccc3=N2)sc1=S)c1ccccc1,49.3*,3.0,3.0,4.6,4.2,-2.4,3.2
S=C(NCc1ccco1)NCc1ccco1,26.7*,.,8.4,3.8,.,.,7.0
Cc1cnc(NC(=O)Cc2ccc(S(=O)(=O)N3CCOCC3)s2)s1,38.3*,.,3.5,-1.9,.,0.3,11.6
COc1cccc(CNC(=O)C23CN(Cc4ccccc4)CC2C(c2ccc([N+](=O)[O-])cc2)=NO3)c1 (centres undefined),6.1,-1.9,-0.4,6.3,0.8,-3.4,.
CCOC(=O)C(Sc1nn(C)c(=S)s1)C(C)=O (centres undefined),36.3*,-3.2,-1.4,-7.1,4.2,-1.3,1.3
Cc1ccc(C(=O)CNc2cccc([N+](=O)[O-])c2)cc1,0.3,-4.0,-2.4,4.1,-2.5,-4.7,.
Cc1nnc(SC2CC(=O)N(c3ccccc3)C2=O)s1 (centres undefined),78.3*,-0.9,5.9,3.8,0.4,-5.8,70.0*
N#CC1=C2SCN(Cc3ccco3)CN2C(=O)CC1c1c(F)cccc1Cl (centres undefined),52.2*,-3.3,8.1,-5.9,-4.2,1.8,7.7
Cc1ccccc1-n1c(SCC(=O)c2cc(C)n(C)c2C)nnc1-c1cccnc1,.,0.5,.,.,3.9,-3.8,.
COC(=O)CCC(=O)Nc1ccc(Cl)c(Cl)c1,11.3,-2.6,-10.7,-10.1,5.8,-2.6,.
COc1cccc(C(=O)/C=C/Nc2ccc(S(=O)(=O)Nc3ccc(C(C)=O)cc3)cc2)c1,1.6,-1.7,8.1,1.4,0.1,7.8,.
CC(=O)Nc1ccc2sn(-c3ccccc3)c(=O)c2c1,76.8*,.,4.9,3.4,.,.,89.5*
O=c1c2ccccc2nc(COc2ccccc2)n1/N=C/c1c[nH]c2ccccc12,-2.1,13.6,-1.8,4.0,-0.6,-1.0,.
COC(=O)[C@]12C[C@H](CC(=O)NCc3ccc(OC)c(OC)c3)C(=O)N(CCc3ccc(OC)c(OC)c3)C1=C[C@H](C(C)C)O[C@@H]2C1CC1,0.9,.,-5.5,.,.,.,.
